The source of these data is the supplement of paper PMC11060735.

SMILES strings stand for the structures. Where “and” joins values, the source holds several entries; their conditions need not be identical. Equal values may be shown once. Where a name gives a salt, the structure may show the parent alone. ± gives the standard deviation of the averaged measurements. In all, about 1,800 compounds were measured (“GFP- (p16Ink4a-) cell count relative to negative-control wells”: median about 0.99, lowest 2% from about 0.5 on). This excerpt belongs to a sample that is enriched for the lowest values.

For this assay, the system named is mouse p16Ink4a+/- lung fibroblasts (INKBRITE, bleomycin-injured). Description: GFP- (p16Ink4a-) cell count relative to negative-control wells (fold of vehicle); higher = more p16Ink4a- cells surviving. Particulars: 1 µM; 3 days.
`N[C@H]1C[C@@H]1c1ccc(-c2cccc(O)c2)cc1` came in with a GFP- of 1.01 ± 0.044. Consider `Nc1cc(C(Cl)=C(Cl)Cl)c(S(N)(=O)=O)cc1S(N)(=O)=O` [Clorsulon], for which the GFP- worked out at 1.08. `Cc1coc2c1C(=O)C(=O)c1c-2ccc2c(C)cccc12` [Tanshinone I] displayed a GFP- of 1.03. With `CC(C)=CCC[C@](C)(O[C@@H]1O[C@H](CO[C@@H]2OC[C@@H](O)[C@H](O)[C@H]2O)[C@@H](O)[C@H](O)[C@H]1O)[C@H]1CC[C@]2(C)[C@@H]1[C@H](O)C[C@@H]1[C@@]3(C)CC[C@H](O[C@@H]4O[C@H](CO)[C@@H](O)[C@H](O)[C@H]4O)C(C)(C)[C@@H]3CC[C@]12C` [Gynostemma Extract] the figure was 1.07. To `Cc1ccc(NC(=O)C2(c3ccc4c(c3)OC(F)(F)O4)CC2)nc1-c1cccc(C(=O)O)c1` [Lumacaftor] belongs 0.94.

`C=CCc1cccc(/C=N/NC(=O)CN2CCN(Cc3ccccc3)CC2)c1O` had a GFP- of 0.654. To `CC(C)C[C@H](NC(=O)CNC(=O)c1cc(Cl)ccc1Cl)B(O)O` [Ixazomib] belongs 0.394; to `Cc1cc(NC(=O)Nc2ccc(N(C)C)cc2)c2cc(F)cc(F)c2n1`, 1.15; to `CC(C)N(CCC(=O)c1ccc2ccccc2c1)Cc1ccccc1`, 0.897 ± 0.031. To `Cc1cc(=O)oc2cc(O)ccc12` [7-hydroxy-4-methyl-2H-chromen-2-one] belongs 1.08; to `CN1CCC(NC(=O)c2cc(-c3c(O)cc(O)cc3Oc3ccc([N+](=O)[O-])cc3)on2)CC1`, 1.03; to `O=C(O)CCNC(=O)c1ccccc1` [Betamipron], 1.06. With `C=C1C(=O)[C@@]23C(CC[C@@H]1[C@H]2O)[C@@]12CO[C@]3(O)[C@@H](O)[C@@H]1C(C)(C)CC[C@@H]2O` (stereo partly drawn) [Oridonin] the figure was 0.884; with `O=C(c1ccc(F)cc1)C1CCN(CCn2c(=O)[nH]c3ccccc3c2=O)CC1` [Ketanserin Tartrate], 0.924; with `CN1CC[C@H](c2c(O)cc(O)c3c(=O)cc(-c4ccccc4Cl)oc23)[C@H](O)C1` [Flavopiridol], 0.326.

In turn, `Oc1ccc(-c2nc(-c3ccc(F)cc3)c(-c3ccncc3)[nH]2)cc1` returned a GFP- of 1.02.

On to `Cc1ccnc2c1NC(=O)c1cccnc1N2C1CC1` [Nevirapine], for which the GFP- stood at 1.06.

In the case of `Cc1nc(O)c2cc(CN(C)c3ccc(C(=O)N[C@@H](CCC(=O)O)C(=O)O)s3)ccc2n1` [Raltitrexed], the GFP- was determined as 1.01. With `CCNC(=O)c1[nH]nc(-c2cc(Cl)c(O)cc2O)c1-c1ccc(OC)cc1` the figure was 0.89; with `O=c1cc(N2CCOCC2)oc2c1ccc1ccccc12`, 1.03.

For the molecule `CC1=C(C(=O)OC2CCCCC2)C(c2ccc([N+](=O)[O-])cc2)C2=C(O)CC(C)(C)CC2=N1` (centres undefined), the GFP- was 0.82.

For `O=C(NCc1ccccc1)c1csc(Nc2ccncn2)n1` [Thiazovivin], the GFP- amounted to 1.04. To `CCOC(=O)[C@H](CCc1ccccc1)N[C@@H](C)C(=O)N1CCC[C@H]1C(=O)O` [Enalapril] belongs 1. To `O=C1NC(=O)/C(=C/c2cccc(C(F)(F)F)c2)S1` belongs 0.979 ± 0.056. With `O=S(=O)(O)c1cc(O)ccc1O` [Ethamsylate] the figure was 0.995; with `Cc1[nH]c(/C=C2\C(=O)Nc3ccc(S(=O)(=O)N(C)c4cccc(Cl)c4)cc32)c(C)c1C(=O)N1CCN(C)CC1`, 0.704; with `CN1CC[C@@H](c2c(O)cc(O)c3c(=O)cc(-c4ccccc4Cl)oc23)[C@@H]1CO`, 0.807.

Molecule `CC(C(=O)O)c1ccc2c(c1)CC(=O)c1ccccc1S2` (stereo not drawn) [Zaltoprofen] registered a GFP- of 1.01.

`CC(C)C[C@H](NC(=O)[C@H](CCc1ccccc1)NC(=O)CN1CCOCC1)C(=O)N[C@@H](Cc1ccccc1)C(=O)N[C@@H](CC(C)C)C(=O)[C@@]1(C)CO1` [Carfilzomib]: the GFP- was determined as 0.433. With `CC(C)c1ccc(NC(=O)Cn2cnc3c2c(=O)n(C)c(=O)n3C)cc1` the figure was 0.98.

For `NC1(c2ccc(-c3nc4ccn5c(O)nnc5c4cc3-c3ccccc3)cc2)CCC1`, the GFP- was determined as 0.82. With `CCOC(=O)C1=C(C)N=C(C)/C(=C(/O)OCC)C1c1ccccc1/C=C/C(=O)OC(C)(C)C` (stereo not drawn) [Lacidipine] the figure was 1.08.

For `C=CC(=O)Nc1cccc(Oc2nc(Nc3ccc(N4CCN(C)CC4)cc3)ncc2Cl)c1`, the GFP- was determined as 0.844. `COC(=O)Nc1nc2cc(C(=O)c3ccc(F)cc3)ccc2[nH]1` [Flubendazole] returned a GFP- of 0.933. `O=C(NOCC(O)CO)c1cc(Br)c(F)c(F)c1Nc1ccc(I)cc1F` (centres undefined) had a GFP- of 0.818.

Turning to `CS(=O)(=O)N1CCN(Cc2cc3nc(-c4cccc5[nH]ncc45)nc(N4CCOCC4)c3s2)CC1`, the GFP- is 0.676. With `NC(=O)N1c2ccccc2CC(=O)c2ccccc21` [Oxcarbazepine, Trileptal] the figure was 1.06.

Take `Sc1ncnc2[nH]cnc12` [Mercaptopurine]: the GFP- turned out to be 1.05.

`Cc1ccccc1N1C(=O)c2cc(S(N)(=O)=O)c(Cl)cc2NC1C` (stereo not drawn) [Metolazone] showed a GFP- of 0.905. To `CNCc1ccc(-c2[nH]c3cc(F)cc4c3c2CCNC4=O)cc1` [Rucaparib] belongs 0.817 ± 0.037; to `C[C@@H]1O[C@@H](O[C@H]2[C@H](Oc3cc(O)c4c(c3)O[C@H](c3ccc(O)cc3)CC4=O)O[C@H](CO)[C@@H](O)[C@@H]2O)[C@H](O)[C@H](O)[C@H]1O` [Naringin], 1.1. With `Cc1cccc(C)c1OCC(=O)N[C@@H](Cc1ccccc1)[C@@H](O)C[C@H](Cc1ccccc1)NC(=O)[C@H](C(C)C)N1CCCNC1=O` [Lopinavir] the figure was 0.947; with `CN(NC(=O)CC(=O)NN(C)C(=S)c1ccccc1)C(=S)c1ccccc1` [Elesclomol], 0.277; with `CCOC(=O)[C@H](CCc1ccccc1)N[C@H]1CCc2ccccc2N(CC(=O)O)C1=O` [Benazepril], 1.01.

In the case of `Cn1cc(-c2ccc3nnc(Sc4ccc5ncccc5c4)n3n2)cn1`, the GFP- turned out to be 0.95. To `Cc1ccc(Nc2nccc(N(C)c3ccc4c(C)n(C)nc4c3)n2)cc1S(N)(=O)=O` [Pazopanib] belongs 0.999 and 1.07; to `Cc1cc(C)c(/C=C2\C(=O)Nc3ccccc32)[nH]1` [Semaxanib], 0.862. In the case of `CCCCc1ncc(/C=C(\Cc2cccs2)C(=O)O)n1Cc1ccc(C(=O)O)cc1` [Eprosartan], the GFP- was 0.961.

Molecule `CC(C)c1nc(CN(C)C(=O)N[C@@H](CCN2CCOCC2)C(=O)N[C@H](CC[C@H](Cc2ccccc2)NC(=O)OCc2cncs2)Cc2ccccc2)cs1` [Cobicistat] displayed a GFP- of 1.04.
